In PubChem BioAssay (EPA / NIEHS):
Records with an inconclusive call do not appear. Calls of active or inactive are those of the source. Rule for the calls, unless noted: active = hit-call score of the fitted dose curve at least 0.9, where 1 is the maximum; inactive = score below 0.9.

Experiments:
[1] = target: Retinoic acid receptor alpha (Homo sapiens) (UniProt P10276); assay: ATG_DR5_RAR_CIS: Attagene CIS-FACTORIAL HepG2 Assay for human Retinoic Acid Receptor Alpha (RARE), DR5 submotif (AID 2282934); details: HepG2 Attagene cis-factorial RARE DR5 reporter, mRNA; actives raise or lower the signal
Sequence of Retinoic acid receptor alpha (Homo sapiens) (P10276 whole entry, looked up): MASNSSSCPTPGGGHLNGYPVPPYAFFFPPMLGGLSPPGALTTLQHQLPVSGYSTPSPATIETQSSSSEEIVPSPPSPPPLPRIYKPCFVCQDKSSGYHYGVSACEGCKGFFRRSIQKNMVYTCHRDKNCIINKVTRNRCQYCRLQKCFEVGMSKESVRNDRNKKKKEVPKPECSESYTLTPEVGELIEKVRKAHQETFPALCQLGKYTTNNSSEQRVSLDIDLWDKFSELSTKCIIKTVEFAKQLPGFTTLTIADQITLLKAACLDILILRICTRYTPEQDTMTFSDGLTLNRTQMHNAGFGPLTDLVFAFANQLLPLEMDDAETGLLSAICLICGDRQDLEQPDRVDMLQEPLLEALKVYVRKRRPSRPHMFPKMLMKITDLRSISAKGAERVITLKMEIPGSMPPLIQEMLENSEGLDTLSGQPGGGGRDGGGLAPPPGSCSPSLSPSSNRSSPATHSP
Summary of the method: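 Read-out: DR5-driven reporter transcript measured by RT-PCR, 6-FAM primer extension, HpaI digest and capillary electrophoresis. Human HepG2 liver cells carry transiently transfected cis-element reporter constructs; dosing lasts 24 h. Gain or loss of signal fitted against DMSO baseline.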

[2] = target: Hepatocyte nuclear factor 3-beta (Homo sapiens) (UniProt Q9Y261); assay: ATG_FoxA2_CIS: Attagene CIS-FACTORIAL HepG2 Assay for human Forkhead box A2 (FOXA2) (AID 2282942); details: HepG2 cis-reporter transcription factor activity, 24 h; actives raise or lower the signal
Sequence of Hepatocyte nuclear factor 3-beta (Homo sapiens) (Q9Y261 whole entry, looked up): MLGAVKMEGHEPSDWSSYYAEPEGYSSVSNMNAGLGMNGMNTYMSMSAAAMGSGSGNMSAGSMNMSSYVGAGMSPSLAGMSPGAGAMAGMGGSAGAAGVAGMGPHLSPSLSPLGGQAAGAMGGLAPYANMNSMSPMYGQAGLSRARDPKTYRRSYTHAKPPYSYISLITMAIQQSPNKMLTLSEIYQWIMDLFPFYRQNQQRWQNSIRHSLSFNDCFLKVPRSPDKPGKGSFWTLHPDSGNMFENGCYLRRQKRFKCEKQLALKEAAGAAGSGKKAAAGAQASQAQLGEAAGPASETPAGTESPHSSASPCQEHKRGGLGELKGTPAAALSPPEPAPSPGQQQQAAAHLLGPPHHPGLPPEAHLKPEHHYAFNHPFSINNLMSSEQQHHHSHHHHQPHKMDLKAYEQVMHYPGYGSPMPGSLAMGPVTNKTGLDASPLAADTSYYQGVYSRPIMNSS
Summary of the method: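 Endogenous transcription factor activity was read in HepG2 cells carrying transiently transfected cis-promoter reporter units. After 24 h dosing, reporter mRNA was quantified by RT-PCR and capillary electrophoresis, and values fitted bidirectionally versus DMSO.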

[3] = ATG_FoxO_CIS: Attagene CIS-FACTORIAL HepG2 Assay for human Forkhead box O (FoxO) (AID 2282943); details: HepG2 Attagene cis-reporter, FoxO element, mRNA; actives raise or lower the signal
Summary of the method: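 Read-out: fluorescence of 6-FAM-labelled reporter cDNA fragments resolved by capillary electrophoresis. Transiently transfected HepG2 cells were dosed for 24 h; activity fitted in both directions relative to DMSO controls.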

[4] = ATG_GRE_CIS: Attagene CIS-FACTORIAL HepG2 Assay for human Glucocorticoid Response Elements (GRE) (AID 2282947); details: HepG2 GRE cis-reporter, Attagene multiplex mRNA; actives raise or lower the signal
Summary of the method: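 Read-out: fluorescent reporter-transcript fragments separated by capillary electrophoresis after RT-PCR. Transiently transfected HepG2 cells carrying cis-element-driven reporter units were dosed for 24 h; gain or loss of signal fitted against DMSO control.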

[5] = ATG_PBREM_CIS: Attagene CIS-FACTORIAL HepG2 Assay for human Phenobarbital-responsive Enhancer Module (PBREM) (AID 2282955); details: HepG2 PBREM cis-reporter, Attagene multiplexed transcription; actives raise or lower the signal
Summary of the method: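 Fluorescence of labelled reporter cDNA fragments, resolved by capillary electrophoresis, gives mRNA induction in transfected HepG2 cells treated for 24 h; DMSO serves as negative control and baseline.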

[6] = ATG_RORE_CIS: Attagene CIS-FACTORIAL HepG2 Assay for human RAR-related Orphan Receptor Element (RORE) (AID 2282959); details: HepG2 Attagene cis-factorial RORE reporter, mRNA; actives raise or lower the signal
Summary of the method: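 Cells were HepG2 carrying transfected cis-regulated reporter constructs, dosed for 24 hours. Total RNA was reverse-transcribed and reporter cDNA amplified, fluorescently labeled and sized by capillary electrophoresis. Activity was fitted bidirectionally relative to DMSO.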

[7] = ATG_SREBP_CIS: Attagene CIS-FACTORIAL HepG2 Assay for human Sterol Regulatory Element Binding (SREBP) (AID 2282962); details: HepG2 Attagene cis-factorial SREBP reporter, mRNA; actives raise or lower the signal
Summary of the method: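 Readout: fluorescent reporter-transcript peaks resolved by capillary electrophoresis after RT-PCR. Cells were human HepG2 carrying transfected cis-promoter reporter constructs, dosed for 24 h. Gain or loss of signal was fitted against DMSO controls.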

[8] = target: Hepatocyte nuclear factor 4-alpha (Homo sapiens) (UniProt P41235); assay: ATG_HNF4a_TRANS: Attagene TRANS-FACTORIAL HepG2 Assay for human Hepatocyte Nuclear Factor 4 alpha (HNF4a) (AID 2282982; active = hit-call score of the fitted dose curve at least 0.9, where 1 is the maximum); details: HepG2 HNF4a transactivation reporter, mRNA readout
Sequence of Hepatocyte nuclear factor 4-alpha (Homo sapiens) (P41235 whole entry, looked up): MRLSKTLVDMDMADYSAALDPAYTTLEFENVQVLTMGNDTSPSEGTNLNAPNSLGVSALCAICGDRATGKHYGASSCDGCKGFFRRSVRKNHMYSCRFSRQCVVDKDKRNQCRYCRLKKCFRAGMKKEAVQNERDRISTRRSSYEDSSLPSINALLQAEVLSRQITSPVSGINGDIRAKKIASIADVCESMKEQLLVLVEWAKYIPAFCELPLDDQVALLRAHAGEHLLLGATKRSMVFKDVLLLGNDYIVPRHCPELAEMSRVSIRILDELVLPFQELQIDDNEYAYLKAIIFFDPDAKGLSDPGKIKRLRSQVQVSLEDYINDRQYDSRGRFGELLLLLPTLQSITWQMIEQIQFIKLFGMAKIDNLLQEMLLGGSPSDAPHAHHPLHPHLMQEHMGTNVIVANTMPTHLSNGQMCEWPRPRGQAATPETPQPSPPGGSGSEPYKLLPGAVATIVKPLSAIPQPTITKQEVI
Summary of the method: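 Transient MRTU transfection of HepG2, 24 h dosing. Readout: reporter mRNA via RT-PCR + capillary electrophoresis, fluorescence; activity fit upward relative to DMSO control.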

[9] = ATG_M_32_TRANS: Attagene TRANS-FACTORIAL HepG2 Assay for M32 Transcription Factor (Internal Marker) (AID 2282984; active = hit-call score of the fitted dose curve at least 0.9, where 1 is the maximum;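 note: transcript level of a background control reporter unit measured by RT-PCR and capillary electrophoresis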); details: HepG2 Attagene TRANS M32 internal marker reporter
Summary of the method: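 Read-out: fluorescent reporter cDNA fragments resolved by capillary electrophoresis after RT-PCR of total RNA. Transfected HepG2 cells were exposed to chemical for 24 h. Activity scored in the positive direction relative to DMSO.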

[10] = ATG_NFI_CIS: Attagene CIS-FACTORIAL HepG2 Assay for human Nuclear Factor I (NFI) (AID 2282989); details: HepG2 cis-regulatory reporter, NFI response element transcription; actives raise or lower the signal
Summary of the method: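 Reporter transcripts were measured by RT-PCR with fluorescent primer extension and capillary electrophoresis 24 h post-treatment. HepG2 cells carried transiently transfected cis-regulated reporter constructs reporting endogenous factor activity; gain or loss fitted against DMSO baseline.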

[11] = ATG_NF_kB_CIS: Attagene CIS-FACTORIAL HepG2 Assay for human Nuclear Factor Kappa B (NF-kB) (AID 2282991); details: HepG2 Attagene cis-factorial NF-kB reporter mRNA; actives raise or lower the signal
Summary of the method: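 Endogenous transcription factor activity in HepG2 was captured via cis-regulated reporter constructs; after 24 h dosing, reporter mRNA was reverse-transcribed, amplified, fluorescently labelled and sized by capillary electrophoresis, with activity fitted bidirectionally relative to DMSO.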

[12] = target: human Retinoid X Receptor beta (RXRb), RXRB (gene 6257) (UniProt P28702); assay: ATG_RXRb_TRANS: Attagene TRANS-FACTORIAL HepG2 Assay for human Retinoid X Receptor beta (RXRb) (AID 2283013; active = hit-call score of the fitted dose curve at least 0.9, where 1 is the maximum)
Sequence of human Retinoid X Receptor beta (RXRb), RXRB (gene 6257) (P28702 whole entry, looked up, the tested form may be a part): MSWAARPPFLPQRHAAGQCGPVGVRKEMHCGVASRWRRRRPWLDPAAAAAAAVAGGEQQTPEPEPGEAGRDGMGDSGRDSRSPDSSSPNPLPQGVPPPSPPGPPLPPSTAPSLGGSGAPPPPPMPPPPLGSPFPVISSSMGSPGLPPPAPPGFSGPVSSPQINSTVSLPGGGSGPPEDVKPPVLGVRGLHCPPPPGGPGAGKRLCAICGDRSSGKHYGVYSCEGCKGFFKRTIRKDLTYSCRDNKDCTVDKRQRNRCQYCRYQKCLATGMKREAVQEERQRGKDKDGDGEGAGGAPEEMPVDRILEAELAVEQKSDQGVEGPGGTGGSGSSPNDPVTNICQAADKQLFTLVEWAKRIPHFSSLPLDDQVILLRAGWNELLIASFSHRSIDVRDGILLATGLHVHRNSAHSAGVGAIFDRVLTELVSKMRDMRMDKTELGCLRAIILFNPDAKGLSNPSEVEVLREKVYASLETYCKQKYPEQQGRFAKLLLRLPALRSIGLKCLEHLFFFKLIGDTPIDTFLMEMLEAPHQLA
Summary of the method: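 After a 24 h incubation with test chemical, transfected HepG2 cells carrying NR-Gal4 fusions and GAL4-UAS reporter transcription units yield RNA whose reporter cDNA is FAM-labelled, HpaI-cut and sized by capillary electrophoresis; increases over DMSO are scored.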

[13] = TOX21_p53_BLA_p2_viability: Viability Assessment in the Tox21 HCT-116 p53 Agonism Beta-lactamase Assay, Phase 2 (AID 2283591; active = hit-call score of the fitted dose curve at least 0.9, where 1 is the maximum;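 note: compound exposure lasted 16 h at 37 °C; actives lower the ATP signal meaning cytotoxicity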)
Summary of the method: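 HCT116 p53-bla cells, 4000/well, dosed after 5 h plating (217-fold dilution of DMSO stocks) and incubated 16 h at 37C. Viability taken as cellular ATP by CellTiter-Glo luminescence after 30 min RT; signal loss marks cytotoxicity.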

[14] = target: Cellular tumor antigen p53 (Homo sapiens) (UniProt P04637); assay: TOX21_p53_BLA_p2_ratio: Tox21 HCT-116 p53 Agonism Beta-lactamase Assay, Ratio, Phase 2 (AID 2283592; active = hit-call score of the fitted dose curve at least 0.9, where 1 is the maximum)
Sequence of Cellular tumor antigen p53 (Homo sapiens) (P04637 whole entry, looked up): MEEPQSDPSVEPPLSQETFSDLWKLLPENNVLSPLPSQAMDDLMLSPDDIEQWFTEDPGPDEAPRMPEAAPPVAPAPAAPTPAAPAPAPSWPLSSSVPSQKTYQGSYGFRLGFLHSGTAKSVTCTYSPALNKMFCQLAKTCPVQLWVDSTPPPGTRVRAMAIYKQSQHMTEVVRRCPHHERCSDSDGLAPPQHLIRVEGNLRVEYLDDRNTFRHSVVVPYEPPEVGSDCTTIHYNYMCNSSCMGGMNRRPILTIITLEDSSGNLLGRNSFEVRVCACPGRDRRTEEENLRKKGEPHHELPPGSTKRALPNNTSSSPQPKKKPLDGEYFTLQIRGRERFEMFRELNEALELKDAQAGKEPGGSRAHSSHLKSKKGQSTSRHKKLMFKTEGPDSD
Summary of the method: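 DMSO-normalized, positive-direction endpoint derived from the 460 nm/530 nm FRET ratio in HCT116 p53 beta-lactamase reporter cells exposed 16 h at 37C and loaded with CCF4-AM for 2 h.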

[15] = target: Cellular tumor antigen p53 (Homo sapiens) (UniProt P04637); assay: TOX21_p53_BLA_p3_ratio: Tox21 HCT-116 p53 Agonism Beta-lactamase Assay, Ratio, Phase 3 (AID 2283596; active = hit-call score of the fitted dose curve at least 0.9, where 1 is the maximum)
Summary of the method: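 Cells were seeded at 4000/well, rested 5 h at 37C, then dosed with DMSO compound solutions (217-fold dilution) for 16 h. CCF4-AM substrate was loaded for 2 h at room temperature, and the 460/530 nm emission ratio was fitted for gain of signal versus DMSO.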

[16] = target: Cellular tumor antigen p53 (Homo sapiens) (UniProt P04637); assay: TOX21_p53_BLA_p5_ratio: Tox21 HCT-116 p53 Agonism Beta-lactamase Assay, Ratio, Phase 5 (AID 2283599; active = hit-call score of the fitted dose curve at least 0.9, where 1 is the maximum)
Summary of the method: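 HCT-116 p53-bla cells (4000/well) plated 5 h, dosed with compound (217-fold DMSO dilution) for 16 h at 37 C; CCF4-AM substrate 2 h at room temperature. Activity is the 460/530 nm emission ratio (405 nm excitation), fitted in gain-of-signal direction versus DMSO.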

[17] = target: Cellular tumor antigen p53 (Homo sapiens) (UniProt P04637); assay: TOX21_p53_BLA_p4_ratio: Tox21 HCT-116 p53 Agonism Beta-lactamase Assay, Ratio, Phase 4 (AID 2283601; active = hit-call score of the fitted dose curve at least 0.9, where 1 is the maximum)
Summary of the method: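 HCT-116 p53 beta-lactamase reporter cells (4000/well) preincubated 5 h, then compound (217-fold dilution of DMSO stock) for 16 h at 37C. CCF4-AM substrate added 2 h at room temperature; 460/530 nm emission ratio fitted upward versus DMSO.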

[18] = target: human Peroxisome Proliferator-activated Receptor alpha (PPARa), PPARA (gene 5465) (UniProt Q07869); assay: ATG_PPARa_TRANS: Attagene TRANS-FACTORIAL HepG2 Assay for human Peroxisome Proliferator-activated Receptor alpha (PPARa) (AID 2283001; active = hit-call score of the fitted dose curve at least 0.9, where 1 is the maximum)
Sequence of human Peroxisome Proliferator-activated Receptor alpha (PPARa), PPARA (gene 5465) (Q07869 whole entry, looked up, the tested form may be a part): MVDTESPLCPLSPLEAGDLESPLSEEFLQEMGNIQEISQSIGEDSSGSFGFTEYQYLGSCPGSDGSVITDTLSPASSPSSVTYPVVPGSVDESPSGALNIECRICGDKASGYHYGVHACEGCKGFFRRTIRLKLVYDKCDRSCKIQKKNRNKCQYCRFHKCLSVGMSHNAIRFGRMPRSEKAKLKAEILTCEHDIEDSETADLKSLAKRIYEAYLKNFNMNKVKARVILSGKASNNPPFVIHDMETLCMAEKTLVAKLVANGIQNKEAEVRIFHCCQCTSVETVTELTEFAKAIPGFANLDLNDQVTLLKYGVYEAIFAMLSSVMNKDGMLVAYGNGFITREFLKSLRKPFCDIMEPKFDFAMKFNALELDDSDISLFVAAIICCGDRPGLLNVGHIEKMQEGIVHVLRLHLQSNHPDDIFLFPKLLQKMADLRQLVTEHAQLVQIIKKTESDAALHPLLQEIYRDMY
Summary of the method: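 Transient HepG2 transfection, GAL4-UAS reporters, NR-Gal4 chimeras; 24 h compound exposure. Readout: reporter transcripts by RT-PCR, 6-FAM primer extension, HpaI digest, capillary electrophoresis. Positive direction vs DMSO baseline.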

[19] = TOX21_p53_BLA_p3_viability: Viability Assessment in the Tox21 HCT-116 p53 Agonism Beta-lactamase Assay, Phase 3 (AID 2283593; active = hit-call score of the fitted dose curve at least 0.9, where 1 is the maximum;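 note: cells exposed to compound for 16 h before reading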)
Summary of the method: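 HCT116 cells, 4000/well, dosed 5 h after plating by pin transfer (217-fold dilution from DMSO stock) and incubated 16 h at 37C, 5% CO2. Viability read as ATP luminescence with CellTiter-Glo after 30 min at room temperature.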

[20] = TOX21_p53_BLA_p5_viability: Viability Assessment in the Tox21 HCT-116 p53 Agonism Beta-lactamase Assay, Phase 5 (AID 2283600; active = hit-call score of the fitted dose curve at least 0.9, where 1 is the maximum)
Summary of the method: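 Here cell health was gauged by ATP levels in wells holding 4000 cells, each treated 16 h with DMSO-delivered compounds at 217-fold dilution; reduced luminescence marked toxicity.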

Measured: outcome

CCC(=O)OCc1ccc(OC)cc1
not listed: [18] | [19] | [20]
inactive: all other assays above

CCCCNC(N)=O
not listed: [2] | [3] | [8] | [9]
inactive: all other assays above

CC(=O)OC(C)(C)Cc1ccccc1
not listed: [4] | [5] | [9] | [10] | [12] | [16]
inactive: all other assays above

O=C(Oc1ccccc1)c1ccccc1
inactive: [1] | [3] | [5] | [6] | [7] | [8] | [10] | [11] | [12]

COC(=O)CCSCCC(=O)OC
inactive: [1] | [2] | [3] | [4] | [5] | [6] | [9] | [10] | [11] | [18]
